In the library only some 2.9% were active in any assay of this set; here they are far more common.
PLCg1 inh = blocks human PLC-gamma1 enzyme activity. inhibition, % at 12.2 µM. purified PLC-gamma1, fluorogenic substrate, fluorescence. 370,000 tested, 0.84% active. P19174
ADAM17 inh = inhibitors of human ADAM17; recombinant ADAM17, EDANS/DABCYL FRET peptide cleavage; inhibition, % at 6.95 µM; 370,000 tested, 0.83% active; P78536;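 active means inhibition above the mean of compounds lying between control limits plus 3 SD, set per campaign, cut at about 8.5% in these data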;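 further: 0% = DMSO-only wells as the low control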
Target sequence (P78536 215-824 limits assumed): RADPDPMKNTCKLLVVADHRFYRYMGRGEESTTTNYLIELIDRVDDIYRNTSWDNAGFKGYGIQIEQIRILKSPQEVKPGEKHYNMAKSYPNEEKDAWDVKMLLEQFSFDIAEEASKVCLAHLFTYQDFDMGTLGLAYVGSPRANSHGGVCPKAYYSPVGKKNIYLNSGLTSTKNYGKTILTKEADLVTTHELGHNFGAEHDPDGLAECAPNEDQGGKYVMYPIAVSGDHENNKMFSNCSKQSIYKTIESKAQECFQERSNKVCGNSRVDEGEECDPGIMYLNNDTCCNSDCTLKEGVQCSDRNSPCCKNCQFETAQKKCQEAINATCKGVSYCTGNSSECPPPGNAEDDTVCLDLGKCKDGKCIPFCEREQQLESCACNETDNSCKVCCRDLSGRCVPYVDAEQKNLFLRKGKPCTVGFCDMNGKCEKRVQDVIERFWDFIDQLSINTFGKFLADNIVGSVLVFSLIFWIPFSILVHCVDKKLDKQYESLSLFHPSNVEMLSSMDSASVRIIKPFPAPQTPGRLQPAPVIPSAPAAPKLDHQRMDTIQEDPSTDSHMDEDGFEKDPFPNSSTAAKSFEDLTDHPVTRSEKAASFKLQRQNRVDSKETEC
PLC-beta3 inh = blocks human PLC-beta3 enzyme activity | Purified PLC-beta3, fluorogenic substrate, fluorescence | inhibition, % at 12.2 µM | 370,000 tested, 0.18% active | AID 720704; in the data active means inhibition above about 11%;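 further: 0% = median of compound wells on plate and 100% = full blocker control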
ADAM10 inh = ADAM10 inhibition, QFRET primary screen; inhibition, % at 7 µM; O14672; recombinant ADAM10, EDANS/DABCYL FRET peptide cleavage, 3 h; 370,000 tested, 0.62% active;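 active means inhibition above a per-campaign cutoff equal to the mean of compounds falling between control-based bounds plus 3 SD, cut at about 20% in these data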;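 further: 0% = DMSO wells while the 100% control is not disclosed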
KLK7 zymogen act = activators of human kallikrein-7 zymogen; P49862; purified proKLK7, EDANS-DABCYL substrate fluorescence; 100% is mature enzyme control, 0% vehicle; activation, % at 7 µM; 370,000 tested, 0.9% active;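 active means activation above the mean of all tested compounds plus 3 SD, computed per campaign excluding outliers beyond control limits, cut at about 13% in these data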
PLCgamma1 ctr = PLC-gamma1 inhibition, counter-screen for PLC-beta3 hits | 3,300 tested, 3.1% active | shares compounds with PLCg1 inh | inhibition, % at 12.3 µM | purified PLC-gamma1, fluorogenic substrate, fluorescence
PLCb3 confirm = human PLC-beta3 inhibition, confirmation; shares compounds with PLCg1 inh; inhibition, % at 12.3 µM; 3,300 tested, 1% active; purified PLC-beta3, fluorogenic substrate fluorescence; in the data active means inhibition above about 11%
An asterisk follows results filed as active; i = inactive; / = not tested or not shown. Unless noted, no stated cut-off is given here; in the data, active means inhibition above about 9.5%; inactive means the rest.

SMILES | PLCg1 inh | ADAM17 inh | PLC-beta3 inh | ADAM10 inh | KLK7 zymogen act | PLCgamma1 ctr | PLCb3 confirm
O=C(CSc1ncnc2c1oc1ccccc12)Nc1nc2ccccc2s1 | 9.6* | 1 | 8 | 10 | 0 | -5 | -5
CC1CC(NC(=O)c2cc3c(=O)n4ccccc4nc3n2C)CC(C)(C)C1 (stereo not drawn) | -429 | -203 | i | i | -84 | / | /
O=C(Nc1ccc(Cl)c(Cl)c1)Nc1ccc(Br)cc1F | 8 | 3 | 12* | 7 | 0 | 0 | -2
COc1ccc(S(=O)(=O)N2CCCCC2)cc1C(=O)N1CCCC1 | 12* | -2 | 0 | -6 | 0 | -6 | -2
O=C(CSc1nc2[nH]ncc2c(=O)[nH]1)NCc1ccc(F)cc1 | 12* | 2 | 4 | 1 | 0 | -6 | -3
CCCCOC(=O)n1c(=O)oc2cc(S(=O)(=O)N3CCCCC3)ccc21 | 11* | 3 | 1 | 13 | 0 | -3 | -1
CCCCCCCCN1C(=O)[C@@H](CC(=O)NCc2cccs2)C[C@@]2(C(=O)OC)C1=C[C@H](COCc1ccccc1)O[C@@H]2C | 1 | 1 | -6 | 4 | 1 | / | /
N#CCCn1cc(C(=O)N2CCCCC2)c(-c2ccc([N+](=O)[O-])cc2)n1 | 2 | -1 | 0 | 2 | 0 | / | /
COc1ccc(C(=O)OCC(=O)Nc2c(C)n(C)n(-c3ccccc3)c2=O)cc1 | 12* | 6 | 1 | 3 | 0 | -3 | -4
CC(=O)Nc1ccc(CNc2nc(NC(C)C)nc3ccsc23)cc1 | 11* | -7 | -4 | -40 | 0 | 2 | -4
CCn1c(C)c2c([n+]1CC)CC(C)(C)CC2=O | 1 | 3 | 76* | -4 | 0 | -4 | -1
CCCCOc1ccc(Br)cc1CSC(=N)N | 10* | -4 | -2 | -3 | 0 | -2 | 0
COC(=O)c1ccc2c(c1)NC(=O)CS2 | 4 | 0 | 1 | 1 | 0 | / | /
COc1cc2cc(Oc3ccc4ccc(=O)oc4c3)c(=O)oc2cc1OC(C)=O | -3 | -6 | -4 | -27 | 9 | / | /
CSc1nc(N)c(C(=O)NC2CCCCC2)s1 | 12* | -3 | -3 | -2 | 0 | 9.6* | 5
CCOC(=O)Nc1ccc2c(c1)N(C(=O)CCN(C)C)c1ccccc1CC2 | 4 | 2 | -2 | -4 | -1 | / | /
CCOc1cc(CNCCO)c(Cl)cc1OCC(=O)NCCc1ccccc1 | 4 | 7 | 12* | 9 | 0 | -6 | -2
CC(C)(C)N1C(=O)[C@H]2[C@@H](c3ccc(Br)cc3)N3C(=O)N(c4cccc(Cl)c4)C(=O)[C@@]3(Cc3ccccc3)[C@H]2C1=O | 10* | 1 | 2 | -5 | 1 | -2 | 1
CCOc1cc(C=NN=C2c3ccccc3-c3ccccc32)ccc1O | 2 | 0 | 2 | 0 | 0 | / | /
CC(=NOC(=O)c1ccc(Cl)cc1)c1nccs1 | 16* | 5 | 7 | 3 | 0 | -8 | -5
[O-]C1=N/[N+](=C/c2ccccc2)CC1 | 3 | -4 | -5 | -4 | 0 | / | /
C[C@@H](CO)N(CCc1cn(Cc2ccccc2)nn1)S(=O)(=O)c1ccccc1Br | 0 | -2 | 3 | -2 | 0 | / | /
O=C1NC(=O)c2cc(Oc3ccc([N+](=O)[O-])cc3)ccc21 | 11* | 1 | 11* | 4 | 0 | -5 | -2
Cc1c(-c2nnc(SCC(=O)O)n2-c2ccccc2Br)nnn1-c1ccccc1 | 14* | 0 | 2 | 2 | 0 | -7 | -27
CC(C)CNC(=O)c1cc([N+](=O)[O-])ccc1N1CCOCC1 | 11* | 3 | 5 | 3 | 0 | -9 | -5
SMILES | PLCg1 inh | ADAM17 inh | PLC-beta3 inh | ADAM10 inh | KLK7 zymogen act | PLCgamma1 ctr | PLCb3 confirm
CCOc1ccc(-n2c(SCC(=O)Nc3ccc(S(=O)(=O)Nc4cc(C)nc(C)n4)cc3)nnc2-c2ccco2)cc1 | -1 | 0 | 3 | 5 | 0 | / | /
O=C(CNc1cccc(S(=O)(=O)N2CCCC2)c1)Nc1ccc(C(F)(F)F)cc1 | 1 | 6 | -1 | 11 | 0 | / | /
C#CCNC(=O)C[C@H]1C(=O)N(CCc2ccc(Cl)cc2)C2=CCCC[C@@]21C(=O)OCC | 0 | -2 | 0 | -3 | 0 | / | /
Cc1ccc(CCNC(=O)c2coc3nc4ccccc4nc23)cc1 | -73 | -73 | -83 | -252 | 3 | / | /
CCNC(=S)NCCN1CCOCC1 | 9 | 2 | 12* | 6 | 0 | -5 | 0
Cn1c(=O)n(Cc2ccccc2)c(=O)c2c1nc1n2CCCN1CCc1ccccc1 | -3 | 3 | 1 | 9 | 0 | / | /
O[C@@H]1CN(Cc2cccs2)[C@@H](c2ccc(Cl)cc2)C[C@H]1n1cc(C2CC2)nn1 | 1 | 5 | 6 | 8 | 3 | / | /
CCCc1cc(-c2[nH]ncc2-c2ccc(C(=O)OCC)o2)c(O)cc1O | -77 | -12 | -103 | -24 | 0 | / | /
Cc1cc(C)n(-c2nc3ccccc3c(=O)n2OC2CCCCC2)n1 | 5 | 6 | 15* | 7 | 0 | -8 | -5
CCOC(=O)c1c(NC(=O)CSc2nnc(C)o2)sc(C)c1C | 9.7* | 5 | -2 | 6 | 0 | -4 | -1
CCOc1ccc(-n2c(SCC(=O)Nc3cccc4ccccc34)nnc2-c2ccncc2)cc1 | -1 | -1 | -1 | -11 | 0 | / | /
Cn1c(=O)[nH]c(=O)c2c1nc(SCCN1CCOCC1)n2CCCc1ccccc1 | 6 | 4 | 12* | 0 | 1 | 0 | 1
O=C(CC1CCCC1)Nc1cc(S(=O)(=O)N2CCOCC2)ccc1O | -1 | 0 | 0 | -10 | 0 | / | /
O=C(C(=O)N1CCC(CNS(=O)(=O)c2ccccc2OC(F)(F)F)CC1)c1cccs1 | 9 | -3 | 3 | -14 | 0 | / | /
CCCn1nc(C(=O)NCCN2CCOCC2)c2ccccc2c1=O | 4 | -2 | 0 | -2 | 0 | / | /
COc1cc(C(=O)NC2CC(C)CC(C)(C)C2)cc(OC)c1OC (stereo not drawn) | 5 | 7 | 12* | -17 | -1 | -1 | -2
COc1cc(-c2cc(C(=O)Nc3ccc(O)cc3)c3ccccc3n2)cc(OC)c1OC | -15 | 2 | -28 | 15 | 0 | / | /
CC(C)CC(=O)OCc1cn(-c2ccccc2)nn1 | 15* | 6 | 6 | 12 | 0 | -4 | -1
